High-throughput results: PubChem BioAssay, The Scripps Research Institute Molecular Screening Center
hcDAF12 agonist: activates DAF-12 receptor from parasite H. contortus | HEK293 hcDAF-12 lit1-tk-luc reporter, luminescence; 0% DMSO, 100% Δ7-dafachronic acid | activation, % at 6.8 µM | 370,000 compounds, 1.4% hits;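 active means activation above the mean of all tested compounds plus 3 SD, cut at about 5.5% in these data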
ssDAF12 agonist: activators of S. stercoralis DAF-12 nuclear receptor | activation, % at 6.8 µM | HEK293 ssDAF-12/GRIP1 lit1-tk-luc reporter, luminescence; % of 3 µM dafachronic acid response | 370,000 compounds, 1% hits;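 active means activation above the mean over all tested compounds plus 3 SD, cut at about 0.9% in these data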
DAX1 inh-1: inhibits human nuclear receptor DAX1; HEK293 Gal4-DAX1 luciferase reporter, luminescence; inhibition, % at 6.75 µM; P51843; 340,000 compounds, 0.99% hits;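 active means inhibition above the mean over all tested compounds plus 3 SD, cut at about 4.2% in these data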;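 further: inhibition shows as a rise in luminescence from relieved DAX1 repression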
Target sequence (P51843 207-470 limits assumed): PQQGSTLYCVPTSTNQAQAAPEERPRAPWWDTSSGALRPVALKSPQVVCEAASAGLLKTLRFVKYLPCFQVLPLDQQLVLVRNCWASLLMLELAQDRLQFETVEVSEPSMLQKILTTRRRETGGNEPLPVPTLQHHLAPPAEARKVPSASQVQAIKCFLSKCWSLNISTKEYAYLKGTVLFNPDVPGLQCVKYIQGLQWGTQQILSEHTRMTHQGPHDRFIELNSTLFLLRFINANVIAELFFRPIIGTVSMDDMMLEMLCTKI
SMARCA2 activ: SMARCA2 function activation, primary screen | MG213 cells, MMTV-luciferase reporter, dexamethasone, overnight | activation, % at 9.1 µM | 370,000 compounds, 1% hits; in the data active means activation above about 7.8%
hgDAF-12 ag: activates the H. glycines DAF-12 receptor ligand-binding domain; HEK293 GAL4-hgDAF12 UAS-luciferase reporter, agonist luminescence; normalized to butyrate control; activation, % at 6.8 µM; 370,000 compounds, 1.8% hits; AID 687014;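 active means activation above a cutoff set at the mean of all screened compounds plus 3 SD, cut at about 10% in these data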
DAX1 inh-2: inhibitors of DAX1 repression of SF-1 activated StAR promoter; inhibition, % at 6.8 µM; 370,000 compounds, 1.1% hits; HEK293T StAR-luciferase reporter, SF-1/DAX-1 repression relief; AID 652010;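 active means inhibition above the mean over all tested compounds plus 3 SD, cut at about 3.6% in these data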;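 further: higher inhibition means more luminescence from relief of DAX-1 repression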
Each line names hits and unclear results; the compound was inactive in the other large screens. Shown are actives, neighbours in structure and some others; about 4.8% of the full set was active somewhere.

Cc1cc(C(C)(C)C)ccc1Oc1cccc2c1S(=O)(=O)N(C1CCCC1)CC(COCc1ccccc1)O2 (stereo not drawn)	DAX1 inh-2 3.6
CCCNC(=O)C1(C)CCN(Cc2ccc(OCc3ccccc3)cc2)C1 (stereo not drawn)	none (no result: DAX1 inh-1)
C=CCn1c(C)nc2c(sc3nc4c(cc32)COC(C)(C)C4)c1=O	DAX1 inh-1 4.7, hgDAF-12 ag 13
CC(C)(C)c1ccc(-c2nc3cc(N)ccc3o2)cc1	none
COc1ccc(/C=N/Nc2nc3ccccc3[nH]2)c(OC)c1OC	DAX1 inh-1 7.5
CC1CCC(NC(=O)CCNC(=O)c2ccc(Br)cc2)CC1 (stereo not drawn)	DAX1 inh-2 4.3
Cc1ccc(C)c(N2CCN(C(=O)CCS(=O)(=O)c3ccc4c(c3)CCN4C(=O)C3CC3)CC2)c1	SMARCA2 activ 7.9
COc1ccc(C2C(=O)NN=C2C)cc1 (stereo not drawn)	DAX1 inh-1 5.3
Cn1c(=O)[nH]c2c(Br)nccc21	none (no result: DAX1 inh-1)
O=C(CCCc1ccccc1)c1ccccc1	hcDAF12 agonist 5.6, DAX1 inh-1 4.9
C[C@@H]1Cn2cnc(C(=O)Nc3cccc(Cl)c3)c2C(=O)N1	none
CCN(CC)CCCNC(=O)CCC(=O)Nc1ccc2nc(N3CCCCC3)cc(C)c2c1	DAX1 inh-1 6.7
CC(=O)C[C@@H]1OC[C@H](Cc2ccccc2)N1S(=O)(=O)c1ccc(C)cc1	none (no result: DAX1 inh-1)
Cc1c(C(=O)Nc2nnc(C3CC3)s2)oc2ccccc12	hcDAF12 agonist 6.4, hgDAF-12 ag 10.9
Cc1c(/C=C(\CC(=O)O)c2nc3ccccc3s2)cc(C#N)n1C	hcDAF12 agonist 5.6
Cc1ccc(/C=N/Nc2nc(Cl)c(Cl)cc2Cl)s1	ssDAF12 agonist 0.9, DAX1 inh-1 4.3
COc1ccc2cc(CCOC3CCCCO3)ncc2c1 (stereo not drawn)	hcDAF12 agonist 6.5
CCc1cc(=O)oc2cc(OCC(=O)N3CCC(C(=O)O)CC3)ccc12	DAX1 inh-1 4.6
O=C(Nc1cccc2c1[nH]c(=O)c1ccccc12)C(F)(F)F	DAX1 inh-2 4.0
O=C(CN1C(=O)/C(=C/c2ccccc2)SC1=S)N1CCN(CCc2ccccn2)CC1	none
CCCCn1cnc2sc(-c3ccccc3)cc2c1=O	SMARCA2 activ 7.8, hgDAF-12 ag 10
Cc1ccc(S(=O)(=O)N2C[C@H]3C(=O)C[C@@H](c4ccc(Cl)cc4)N(S(=O)(=O)c4ccccc4C)[C@H]3C[C@H]2c2cccc(Cl)c2)cc1	none
Cc1cc(C(=O)NCC(=O)OCC(=O)N2CCCCCC2)ccc1[N+](=O)[O-]	none
CCN(C(=O)COC(=O)CCCc1nc2ccccc2s1)c1c(N)n(Cc2ccccc2)c(=O)[nH]c1=O	none
CC(C)CN(C(=O)COC(=O)CCc1nc2ccccc2s1)c1c(N)n(Cc2ccccc2)c(=O)[nH]c1=O	DAX1 inh-2 3.7
Cn1ccnc1SCc1cn2cc(Br)ccc2n1	ssDAF12 agonist 1.2
CCN(CC(=O)Nc1ccc(NC(C)=O)cc1)C(=O)c1c(C)nn(Cc2ccc(C)cc2)c1Cl	none
COc1ccc(-c2cc(=Nc3ccc(C(=O)O)cc3)c3cc(C)ccc3o2)cc1	hcDAF12 agonist 5.7, hgDAF-12 ag 13, DAX1 inh-2 4.1
COc1ccc(N/C=C/C(=O)c2ccccc2)cc1	ssDAF12 agonist 1.0, hgDAF-12 ag 12.5, DAX1 inh-2 4.4
CSc1ccc(NC(=O)C2(C)CCN2C(=O)c2cc(C)n(C)n2)cc1 (stereo not drawn)	none (no result: DAX1 inh-1)
COc1ccc(/C(O)=C2/C(=O)C(=O)N(c3ccccn3)C2c2ccc(C(C)C)cc2)cc1 (stereo not drawn)	hgDAF-12 ag 13
O=C(O)C(Cc1ccccc1)N1C(=O)c2cccc3cccc(c23)C1=O (stereo not drawn)	ssDAF12 agonist 1.7
O=C(N/N=C/c1ccccn1)c1ccco1	none
COc1ccc(C2C(C(=O)NCc3ccccn3)CCC(=O)N2c2cc(OC)c(OC)c(OC)c2)cc1 (stereo not drawn)	none
O=C1CCC(C(=O)OCC(=O)c2c[nH]c3ccccc23)=NN1	hcDAF12 agonist 5.6
CCN1C[C@@H]2[C@@H]3C(=O)N(C)C(=O)[C@@H]3[C@](C)(C(=O)OC)N2C1=NC	none
CC(C)C1Cc2nc(Cl)c(C#N)cc2CO1 (stereo not drawn)	none
O=C(O)Cn1c(O)c(C2=c3ccccc3=NC2=O)sc1=O	none
O=C(Cc1c[nH]c2ccccc12)Nc1ccc(Nc2ccncc2)cc1	hcDAF12 agonist 6.0 (no result: DAX1 inh-1)
Brc1ccc(-c2nc(-c3ccccc3)no2)o1	hcDAF12 agonist 6.1, ssDAF12 agonist 1.4, hgDAF-12 ag 12
COc1ccc(S(=O)(=O)N2CC=C(c3ccccc3)CC2)cc1OC	none
COc1cc(/C=N/NC(=O)C(Cc2c[nH]c3ccccc23)NC(=O)OCC(C)C)cc([N+](=O)[O-])c1OCc1ccccc1 (stereo not drawn)	DAX1 inh-1 5.2
Cc1ccc(C)c(NC2CCCCC2NS(=O)(=O)c2ccccc2)c1 (stereo not drawn)	DAX1 inh-2 4.2
COc1cccc2cc(-c3nnc(-c4ccccc4)o3)c(=O)oc12	hgDAF-12 ag 11.1
O=C(O)CN1C(=O)C=CC1=O	DAX1 inh-1 4.7
O=C(CSC1CC(=O)N(CCc2ccccc2)C1=O)Nc1ccc(Br)cc1 (stereo not drawn)	hcDAF12 agonist 5.8
O=C(NC(c1ccccc1)c1ccccc1)C1CCCC1	ssDAF12 agonist 1.4
CCCCOc1ccc(C(=O)NC2CCCCN(CCC)C2=O)cc1 (stereo not drawn)	none (no result: DAX1 inh-1)
CN(CCC#N)C(=O)CC(Cc1ccccc1)C1CCOC(C)(C)C1 (stereo not drawn)	none
COc1ccc(C(=O)OCCc2sc[n+](CC(=O)c3ccccc3)c2C)cc1	DAX1 inh-1 4.5
O=C(/C=C/c1cccs1)NCc1ccccc1	none
Cc1cc(NC(=O)Cn2nnc(-c3ccccc3NC(=O)c3ccccc3F)n2)no1	ssDAF12 agonist 1.4
COc1cc(/C=N/N=C2/NC(=O)C(CC(=O)O)S2)ccc1OCc1ccc(Cl)cc1 (stereo not drawn)	hgDAF-12 ag 11.6
CCC1CCCCN1CC(=O)c1c(C)[nH]c2cc(C)ccc12 (stereo not drawn)	hcDAF12 agonist 5.8
Cc1ccc(/C=N/Nc2nc3ccccc3[nH]2)s1	hcDAF12 agonist 6.1
CCOc1ccc(NC(=O)CSc2nc3cc(C(=O)NCC4CCCO4)ccc3c(=O)n2CC2CCCO2)cc1 (stereo not drawn)	none
COc1cccc(N2CCN(S(=O)(=O)c3cn(C)cn3)CC2)c1	none
O=C(O)c1cccc(N/N=C/c2cc(Br)cc(Br)c2O)c1	none
O=C(NCCCn1cccn1)c1cc(COc2ccccc2)on1	DAX1 inh-1 4.2
O=C(OCC(=O)c1ccc[nH]1)c1ccccc1	none
Cc1cccc(NC(=O)CN(C)S(=O)(=O)c2ccc3c(c2)n(C)c(=O)c(=O)n3C)c1C	hcDAF12 agonist 6.1
CCc1ccc2nc(N)sc2c1	DAX1 inh-1 6.4, hgDAF-12 ag 10.8
CCCc1cc(C(=O)NCCc2ccccc2)no1	hgDAF-12 ag 11
O=C(c1ccco1)c1cn[nH]c1-c1ccc(Cl)cc1O	none
CCCOc1ccc(N2C(=O)CC(N3CCN(c4ccc([N+](=O)[O-])cc4)CC3)C2=O)cc1 (stereo not drawn)	DAX1 inh-1 5.2
CSc1nc(Cl)cc(Nc2ccccc2N)n1	none
